Results taken from PubChem BioAssay (NCI).
About 79,000 compounds went through this panel and 15% of them were active in at least one assay; those are over-represented in the sample as a whole. Cut-off read from the data, not from the text of the source: active = growth inhibition above about 70%; inactive = the rest.

Tests used:
[1] = NCI Yeast Anticancer Drug Screen. Data for the rad50 strain (AID 155);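 note: 0% = growth of vehicle-only cultures of the same strain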; details: S. cerevisiae rad50 strain growth inhibition; at 50.0 µM; stronger effect = higher value
Procedure, shortened: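 Inhibition values express reduced yeast growth in compound-treated cultures relative to vehicle-treated controls.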

[2] = NCI Yeast Anticancer Drug Screen. Data for the mec2-1 strain (AID 157); details: S. cerevisiae mec2-1 strain, at 50.0 µM, stronger effect = higher value
Procedure, shortened: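 Test agents were screened against the mec2-1 yeast strain, with defined DNA repair or cell cycle alteration. Growth was scored as inhibition against vehicle-only controls.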

[3] = NCI Yeast Anticancer Drug Screen. Data for the sgs1 mgt1 strain (AID 161);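 note: 0% = growth of cultures given vehicle only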; details: S. cerevisiae sgs1 mgt1 strain, at 50.0 µM, stronger effect = higher value
Procedure, shortened: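 Read-out: growth inhibition vs vehicle controls. Cells: mutant yeast strain deficient in DNA damage repair.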

[4] = NCI Yeast Anticancer Drug Screen. Data for the cln2 rad14 strain (AID 165);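 note: 0% = growth equal to vehicle treated cultures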; details: S. cerevisiae cln2 rad14 strain, at 50.0 µM, stronger effect = higher value
Procedure, shortened: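 Growth of compound-exposed yeast (cln2 rad14 genotype) measured and expressed as inhibition relative to vehicle.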

[5] = NCI Yeast Anticancer Drug Screen. Data for the bub3 strain (AID 167); details: S. cerevisiae bub3 mutant strain, at 50.0 µM, stronger effect = higher value
Procedure, shortened: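 Steps: expose the mutant yeast strain to compound; grow alongside vehicle-treated cultures; measure growth; express inhibition against the vehicle cultures.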

[6] = NCI Yeast Anticancer Drug Screen. Data for the mlh1 rad18 strain (AID 175); details: S. cerevisiae mlh1 rad18 strain growth inhibition; at 50.0 µM; stronger effect = higher value
Procedure, shortened: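 In this whole-cell yeast screen, a strain with altered DNA damage repair is challenged with compound, and its growth is measured against matched vehicle-treated controls.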

Measured: growth inhibition

N=c1nnc2ccc(Cl)cc2n1O
inactive: [1] 64.5% | [2] 4.7% | [3] 15.6% | [4] 9.65% | [5] -1.85% | [6] -5.25%

CC(=O)OC1CC2C(CCC3CC(C(C)=O)CCC32C)C2CCC(/C(C)=C/C=C(c3ccccc3)c3ccccc3)C12C (stereo unspecified)
inactive: [1] 19.6% | [2] 3.1% | [3] 7.35% | [4] -9.4% | [5] -3.05% | [6] 2.6%

CCc1cc(C(=O)NN)c2ccccc2n1
inactive: [1] -17.6% | [2] -14.6% | [3] -10.6% | [4] -18.4% | [5] -11.8% | [6] 11.5%

CC1(C)N=C(N)N=C(N)N1c1ccc(NC(=O)Nc2ccccc2)cc1
inactive: [1] 16.6% | [2] -13.2% | [3] 16.1% | [4] -43.2% | [5] -2.35% | [6] 10.3%

CN(C)CCNC(=O)c1cccc(C(=O)Nc2ccccc2)c1[N+](=O)[O-]
inactive: [1] 13.7% | [2] -12.6% | [3] -7.7% | [4] 20.4% | [5] -9.95% | [6] -41.6%

ClCCCCC(Cl)(Cl)Cl
inactive: [1] 27.9% | [2] 27.6% | [3] 10.4% | [4] -16.3% | [5] 21.9% | [6] 23.3%

O=c1[nH]c2cc(Cl)ccc2nc1/C=C(\O)c1ccc(F)cc1
inactive: [1] 23.1% | [2] 17.6% | [3] 17.2% | [4] 8.2% | [5] -6.3% | [6] 27.4%

CCC(CC)COC(=O)c1ccccc1
inactive: [1] 0.95% | [2] -7.05% | [3] -3.75% | [4] -14.8% | [5] 17.2% | [6] -0.75%

Cn1c(=O)c2[nH]c(CC3=CCCCC3)nc2n(C)c1=O
inactive: [1] -13.6% | [2] 13.1% | [3] 6.05% | [4] -8.35% | [5] 4.4% | [6] 21.6%

CC(C)=CCc1c(C)c(O)c(C)c(C)c1O
inactive: [1] 7.15% | [2] 1.25% | [3] 9.6% | [4] -71.9% | [5] -11.4% | [6] 8.05%

CSc1n[nH]c(=O)c2nc[nH]c12
inactive: [1] -9.3% | [2] -9.2% | [3] 0.55% | [4] -34.5% | [5] 7.75% | [6] -5.2%

CCCCCCCCCCCCCCCC(=O)OCC1OC(n2ccc(N)nc2=O)C(O)C1O (stereo unspecified)
inactive: [1] -1.2% | [2] -10.3% | [3] 3.2% | [4] 8.2% | [5] 4.1% | [6] -2.8%

O=C(Cl)C1C2C=CC(C2)C1C(=O)Cl (stereo unspecified)
inactive: [1] 3.1% | [2] -20.4% | [3] -2.35% | [4] -9.15% | [5] 15.6% | [6] 2.55%

O=S(=O)(/N=C1C=C/C(=N\S(=O)(=O)c2ccccc2)C2C/1C2(c1ccccc1)c1ccccc1)c1ccccc1 (stereo unspecified)
inactive: [1] 39.7% | [2] 17.6% | [3] 29.8% | [4] -30.6% | [5] 1.75% | [6] 13.7%

CC(=O)NCC(O)c1ccc([N+](=O)[O-])cc1 (stereo unspecified)
inactive: [1] -23.3% | [2] -31.1% | [3] 1.4% | [4] 7% | [5] -14.1% | [6] -23%

CCCc1ncc(C[n+]2ccccc2C)c(N)n1
inactive: [1] 11.8% | [2] -15.1% | [3] 23.2% | [4] 25.4% | [5] 10.7% | [6] 8.25%

CCC(O)(CC)Cc1ccc(Cl)cc1
inactive: [1] -1% | [2] -9.55% | [3] -0.4% | [4] -12.2% | [5] -12.4% | [6] -6.65%

O=C1CN(CCCN2CCOCC2)CC(=O)N2Cc3ccccc3CN12
inactive: [1] -25.9% | [2] -3.8% | [3] -9.45% | [4] -0.45% | [5] 2.95% | [6] 3.7%

N#CCCC1(CCC#N)CCCCCCCCC(CCC#N)(CCC#N)C(=O)C1=O
inactive: [1] -8.7% | [2] -7.2% | [3] -5.15% | [4] 6.65% | [5] 2.4% | [6] 14.7%

CC(Cl)(CCl)C(=O)NCNC(=O)C(C)(Cl)CCl (stereo unspecified)
inactive: [1] 51.5% | [2] 3.8% | [3] 8.2% | [4] -19.1% | [5] 15.8% | [6] 28.2%

COc1ccc(OC)c(N=Cc2cccs2)c1
inactive: [1] 14.6% | [2] 5.95% | [3] 20.9% | [4] 15.1% | [5] 16.2% | [6] 22.1%

CN1C(c2ccccc2)=C(C#N)C(=O)CC(c2ccco2)N1C (stereo unspecified)
inactive: [1] 4.3% | [2] -4.4% | [3] 4.65% | [4] 10.9% | [5] 11% | [6] 13.1%

O=C1/C(=C/c2ccco2)SC(=S)N1C1c2ccccc2Oc2ccccc21
inactive: [1] 25% | [2] 6.65% | [3] 67.2% | [4] 45.6% | [5] -0.4% | [6] 24.8%

O=C1c2ccccc2C(O)(C#Cc2ccccc2)c2c1c(-c1ccccc1)c1ccccc1c2-c1ccccc1 (stereo unspecified)
inactive: [1] 14.7% | [2] 6.15% | [3] 15.7% | [4] 9.75% | [5] -8.3% | [6] 10.4%

Nc1nc(O)cc(=O)[nH]1
inactive: [1] 3.35% | [2] -1.95% | [3] -0.65% | [4] -8.5% | [5] 2.35% | [6] -3.25%

O=C(/C=C/c1ccccc1)NC(Cc1ccccc1)C(=O)O (stereo unspecified)
inactive: [1] -21% | [2] -11.4% | [3] -8.25% | [4] -5.55% | [5] -14.1% | [6] -12.2%

Cc1cncc(C)c1
inactive: [1] 17.6% | [2] -22.1% | [3] 5.6% | [4] -6.85% | [5] 7.2% | [6] 8.5%

Cc1ccc(/C=N/NC(N)=O)cc1
inactive: [1] 25.6% | [2] 15.8% | [3] 12.3% | [4] 10.4% | [5] 17.2% | [6] -3.85%

COC(=O)C(=[N+]=[N-])C(=O)c1cccc([N+](=O)[O-])c1
inactive: [1] 11.1% | [2] 15.5% | [3] 5.75% | [4] 17.2% | [5] 3.2% | [6] 12.2%

OCC(CO)(CO)CO
inactive: [1] 18.9% | [2] -0.7% | [3] -6.8% | [4] -16.1% | [5] 28.8% | [6] -5.3%

OCC1(OC2OC(CF)C(O)C(O)C2O)OC(CF)C(O)C1O (stereo unspecified)
inactive: [1] -1.1% | [2] 0.75% | [3] -5.65% | [4] -23.5% | [5] 3.3% | [6] 3.85%

O=C(O)C1(O)CC(O)C(O)C(O)C1 (stereo unspecified)
inactive: [1] 5.25% | [2] -7.05% | [3] -0.25% | [4] -13.8% | [5] 8.55% | [6] -0.8%

COc1cc(/C=C/C(=N\NC(N)=S)c2sc(NNC(C)=O)nc2C)ccc1O
inactive: [1] 22.9% | [2] 6.8% | [3] 16.3% | [4] 21.2% | [5] 24.6% | [6] 14.8%

CCCCc1c2c([n+]([O-])c3c1CCCC3)CCCC2
inactive: [1] 29.4% | [2] 30.3% | [3] 54.1% | [4] -11.2% | [5] 17.2% | [6] 20.1%

c1ccc(N=C2SC(=NNc3ccccc3)SC2=Nc2ccccc2)cc1
inactive: [1] -21.8% | [2] 6.25% | [3] -21.9% | [4] -29.5% | [5] -8.25% | [6] -4.1%

c1cc(Sc2nc(Sc3ccncc3)nc(Sc3ccncc3)n2)ccn1
inactive: [1] 5.15% | [2] 8.6% | [3] 14.8% | [4] 39.2% | [5] -9.7% | [6] -7.25%

Cc1cc(Cl)cc(Cl)c1OCC(=O)O
inactive: [1] 6.3% | [2] -1.35% | [3] 4.4% | [4] -24.3% | [5] -1.75% | [6] 0.05%

Cc1ccc2c(c1)sc(C)[n+]2CCO
inactive: [1] -19.9% | [2] -19.5% | [3] -38.8% | [4] -5.65% | [5] -9.65% | [6] -18.4%

c1ccc2c3c(ccc2c1)Oc1ccc2ccccc2c1C3CCC1c2c(ccc3ccccc23)Oc2ccc3ccccc3c21
inactive: [1] -8.75% | [2] -19.6% | [3] -4.9% | [4] 1.5% | [5] -17.2% | [6] 7.75%

Cc1[nH]n(C2=NCCN2)c(=O)c1Cc1ccccc1
inactive: [1] 4.6% | [2] -6.95% | [3] -24.2% | [4] -26.3% | [5] -10.6% | [6] -61.6%

CC1C(C)C1(c1ccccc1)C(C)(C)O (stereo unspecified)
inactive: [1] 8.55% | [2] 1.1% | [3] 1.3% | [4] 16.9% | [5] -24.1% | [6] -3.45%
